# Activity calls are given as the source filed them.
# Legend:
# [1] = test system: PRMT1 (protein arginine N-methyltransferase 1); test: PRMT1 binders on small-molecule microarrays, primary screen, biochemical, small-molecule microarray, 635 nm fluorescence (AID 1088); details: small-molecule microarray binding, higher = more signal;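 also: binding of Prmt1 protein to compounds spotted on small-molecule microarray slides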
# [2] = yeast growth modulation, basal conditions, primary screen, YJM789 clinical isolate, OD600, 24 h (AID 1089);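 also: growth of clinical yeast isolate S. cerevisiae YJM 789 seeded 1000 cells per well; test concentration not given here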; details: S. cerevisiae YJM789 growth, higher = more signal, called active from +8 up or from −8 down
# [3] = fission yeast growth modulation, primary screen, strain 972, OD600, 24 h, no modulator (AID 1090);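 also: basal condition with compound alone and no growth modifier present; test concentration not given here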; details: S. pombe 972 growth, higher = more signal, called active from +8 up or from −8 down
# [4] = S. cerevisiae growth modulation with rapamycin, primary screen, strain BY4716, OD600, 96 h (AID 1091); details: higher = more signal, called active from +8 up or from −8 down; also: test concentration not given here
# [5] = biological target: Torsin-1A-interacting protein 2 (Homo sapiens) (UniProt Q8NFQ8); test: LULL1 binders on small-molecule microarray, primary screen, cell lysate, human LULL1 lysate, 635/667 nm fluorescence (AID 1092); details: hLULL1 lysate binding, 635 nm fluorescence, higher = more signal;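 also: probe is lysate of COS7 cells overexpressing human LULL1; score merges per-feature 667 nm fluorescence with signal-to-noise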
# Chain of Torsin-1A-interacting protein 2 (Homo sapiens) (Q8NFQ8 whole entry, looked up): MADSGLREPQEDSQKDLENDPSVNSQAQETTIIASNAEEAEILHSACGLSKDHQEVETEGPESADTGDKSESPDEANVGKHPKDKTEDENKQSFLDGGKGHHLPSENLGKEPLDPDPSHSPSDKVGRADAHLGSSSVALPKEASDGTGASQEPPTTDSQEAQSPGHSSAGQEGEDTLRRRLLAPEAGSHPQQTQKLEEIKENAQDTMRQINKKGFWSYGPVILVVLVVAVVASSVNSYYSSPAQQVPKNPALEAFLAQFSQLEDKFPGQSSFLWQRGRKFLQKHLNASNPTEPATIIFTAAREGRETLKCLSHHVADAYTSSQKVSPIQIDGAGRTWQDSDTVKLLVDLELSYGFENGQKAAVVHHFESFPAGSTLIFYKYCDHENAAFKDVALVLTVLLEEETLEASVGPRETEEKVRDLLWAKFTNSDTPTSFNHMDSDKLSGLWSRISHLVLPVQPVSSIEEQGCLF
# [6] = E. coli growth modulation, two-sided OD650, primary screen, E. coli filamentation project, strain DRC41, 24 h (AID 1093); details: OD650, 24 h, higher = more signal, called active from +8 up or from −8 down;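 also: MC1000 strain lacking acrAB efflux and sulA so SOS filamentation is blocked; test concentration not given here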
# [7] = small-molecule microarray binders of probe aLefty2, primary screen, biochemical, biotinylated probe, 635/667 nm fluorescence (AID 1094); details: higher = more signal;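 also: score merges spot fluorescence near 667 nm with spot signal-to-noise ratio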
# [8] = test system: Noggin (protein binding on small-molecule microarray); test: Noggin binders on small-molecule microarray, primary screen, biochemical, 635/667 nm fluorescence (AID 1095); details: 635 nm fluorescence, higher = more signal;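 also: score merges 667 nm feature fluorescence with signal to noise over triplicate slides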
# [9] = biological target: Neurogenic locus notch homolog protein 3 (Homo sapiens) (UniProt Q9UM47); test: NOTCH3 binders on small-molecule microarray, primary screen, biochemical, 635/667 nm fluorescence (AID 1096); details: NOTCH3 binding, 635 nm fluorescence, higher = more signal
# Chain of Neurogenic locus notch homolog protein 3 (Homo sapiens) (Q9UM47 whole entry, looked up): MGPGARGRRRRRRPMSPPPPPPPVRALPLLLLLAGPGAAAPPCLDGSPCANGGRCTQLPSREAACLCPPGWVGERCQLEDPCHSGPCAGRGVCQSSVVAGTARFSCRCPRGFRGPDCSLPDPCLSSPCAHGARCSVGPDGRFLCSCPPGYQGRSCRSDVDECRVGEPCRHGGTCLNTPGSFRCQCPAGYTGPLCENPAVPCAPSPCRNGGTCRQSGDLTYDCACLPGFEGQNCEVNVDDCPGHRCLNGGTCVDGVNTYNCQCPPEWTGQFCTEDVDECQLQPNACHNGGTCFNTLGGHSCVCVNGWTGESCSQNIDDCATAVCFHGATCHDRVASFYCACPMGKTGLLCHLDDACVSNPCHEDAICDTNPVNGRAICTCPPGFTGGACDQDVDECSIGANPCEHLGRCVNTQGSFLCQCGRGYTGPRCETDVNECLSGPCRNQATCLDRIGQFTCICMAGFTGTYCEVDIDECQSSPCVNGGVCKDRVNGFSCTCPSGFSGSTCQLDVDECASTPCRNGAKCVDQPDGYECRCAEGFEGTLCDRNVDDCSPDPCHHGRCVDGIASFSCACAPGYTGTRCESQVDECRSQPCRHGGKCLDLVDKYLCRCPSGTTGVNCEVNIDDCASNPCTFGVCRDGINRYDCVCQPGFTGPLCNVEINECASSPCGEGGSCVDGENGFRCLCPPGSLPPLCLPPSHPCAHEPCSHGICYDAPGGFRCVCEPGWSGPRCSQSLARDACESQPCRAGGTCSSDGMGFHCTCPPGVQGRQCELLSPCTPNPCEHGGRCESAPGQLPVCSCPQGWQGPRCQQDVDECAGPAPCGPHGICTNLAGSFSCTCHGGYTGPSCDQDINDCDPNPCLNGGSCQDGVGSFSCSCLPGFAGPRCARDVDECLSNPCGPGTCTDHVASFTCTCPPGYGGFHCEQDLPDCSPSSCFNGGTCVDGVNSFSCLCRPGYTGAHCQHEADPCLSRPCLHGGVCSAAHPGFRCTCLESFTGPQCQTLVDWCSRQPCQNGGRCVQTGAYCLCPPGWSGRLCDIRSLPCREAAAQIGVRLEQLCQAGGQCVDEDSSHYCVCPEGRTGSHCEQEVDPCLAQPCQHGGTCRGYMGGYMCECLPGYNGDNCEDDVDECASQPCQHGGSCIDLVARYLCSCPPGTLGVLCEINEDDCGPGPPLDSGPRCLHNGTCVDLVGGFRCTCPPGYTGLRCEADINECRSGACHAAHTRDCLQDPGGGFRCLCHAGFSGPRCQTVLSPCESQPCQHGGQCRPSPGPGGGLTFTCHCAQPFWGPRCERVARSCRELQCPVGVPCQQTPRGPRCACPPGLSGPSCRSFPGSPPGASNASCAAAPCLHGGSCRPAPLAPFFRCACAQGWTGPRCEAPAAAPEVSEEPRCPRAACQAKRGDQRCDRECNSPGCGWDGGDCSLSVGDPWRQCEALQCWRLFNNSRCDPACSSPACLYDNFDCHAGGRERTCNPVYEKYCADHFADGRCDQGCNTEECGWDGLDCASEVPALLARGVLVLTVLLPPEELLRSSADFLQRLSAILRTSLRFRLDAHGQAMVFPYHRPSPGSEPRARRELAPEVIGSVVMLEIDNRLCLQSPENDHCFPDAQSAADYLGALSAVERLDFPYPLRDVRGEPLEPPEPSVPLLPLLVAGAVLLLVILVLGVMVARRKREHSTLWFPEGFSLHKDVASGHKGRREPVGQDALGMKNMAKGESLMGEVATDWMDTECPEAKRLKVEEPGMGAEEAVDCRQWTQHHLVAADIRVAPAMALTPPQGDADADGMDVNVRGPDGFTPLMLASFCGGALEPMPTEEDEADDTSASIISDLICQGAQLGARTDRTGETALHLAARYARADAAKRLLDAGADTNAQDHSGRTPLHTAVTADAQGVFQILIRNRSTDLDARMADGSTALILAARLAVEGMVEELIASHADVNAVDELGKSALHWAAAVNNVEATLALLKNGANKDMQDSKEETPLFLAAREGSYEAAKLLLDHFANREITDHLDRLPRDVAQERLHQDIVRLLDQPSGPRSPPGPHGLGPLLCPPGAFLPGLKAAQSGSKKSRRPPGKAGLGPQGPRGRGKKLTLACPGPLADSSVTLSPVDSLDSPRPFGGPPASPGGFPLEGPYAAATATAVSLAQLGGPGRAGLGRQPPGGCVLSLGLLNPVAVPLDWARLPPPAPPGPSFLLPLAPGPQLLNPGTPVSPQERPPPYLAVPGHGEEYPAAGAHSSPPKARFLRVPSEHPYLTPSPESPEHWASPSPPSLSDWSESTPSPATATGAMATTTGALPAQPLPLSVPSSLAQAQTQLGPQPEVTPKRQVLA
# [10] = small-molecule microarray binders of probe aEGFR, primary screen, biochemical, biotinylated probe, 635/667 nm fluorescence (AID 1097); details: higher = more signal;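 also: probe is a biotinylated anti-EGFR antibody binding compounds printed on slides; score combines fluorescence near 667 nm and signal to noise of each spot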
# [11] = test system: Plasmodium falciparum Sir2 (PF13_0152, Sir2A); test: pfSir2 binders on small-molecule microarrays, primary screen, biochemical, small-molecule microarray, 635 nm fluorescence (AID 1098); details: small-molecule microarray binding, fluorescence 635 nm; higher = more signal;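 also: score merges spot fluorescence intensity with its signal-to-noise ratio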
# [12] = small-molecule microarray binders of probe aDKK1, primary screen, biochemical, biotinylated probe, 635/667 nm fluorescence (AID 1099); details: higher = more signal;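 also: score merges 667nm spot fluorescence with signal to noise across triplicate slides; reference of the scale not given here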
# [13] = small-molecule microarray binders of probe aCHRDL2, primary screen, biochemical, biotinylated probe, 635/667 nm fluorescence (AID 1100); details: higher = more signal
# [14] = splicing luciferase reporter signal modulators, primary screen, spliceosome inhibition project, cell-based, HEK293, splice +/- reporter (AID 1101); details: luminescence, 24 h, higher = more signal, called active from +8 up or from −8 down;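 also: HEK293 cells carrying a splicing-competent luciferase reporter gene; test concentration not given here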
# [15] = biological target: Fibroblast growth factor 10 (Homo sapiens) (UniProt O15520); test: FGF10 binders on small-molecule microarrays, primary screen, biochemical, small-molecule microarray, 635 nm fluorescence (AID 1102); details: FGF10 binding, fluorescence 635 nm, higher = more signal
# Chain of Fibroblast growth factor 10 (Homo sapiens) (O15520 whole entry, looked up): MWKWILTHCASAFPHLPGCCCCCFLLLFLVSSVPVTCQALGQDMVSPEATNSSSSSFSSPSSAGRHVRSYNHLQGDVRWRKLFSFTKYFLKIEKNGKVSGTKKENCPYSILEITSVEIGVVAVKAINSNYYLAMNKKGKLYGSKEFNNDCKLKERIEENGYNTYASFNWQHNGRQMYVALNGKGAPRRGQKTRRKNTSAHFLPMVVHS
# [16] = test system: glycogen synthase kinase-3 (GSK3A per assay name; protocol says GSK3B); test: GSK3 binders on small-molecule microarrays, primary screen, biochemical, small-molecule microarray, 635 nm fluorescence, GSK3A (AID 1103); details: small-molecule microarray binding, fluorescence 635 nm; higher = more signal; also: the record names both GSK3A and GSK3B
# [17] = biological target: Epidermal growth factor receptor (Homo sapiens) (UniProt P00533); test: EGFR binders on small-molecule microarrays, primary screen, biochemical, small-molecule microarray, 635 nm fluorescence (AID 1104); details: EGFR binding, higher = more signal;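 also: score merges 667 nm emission intensity with spot signal to noise over triplicate slides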
# Chain of Epidermal growth factor receptor (Homo sapiens) (P00533 whole entry, looked up): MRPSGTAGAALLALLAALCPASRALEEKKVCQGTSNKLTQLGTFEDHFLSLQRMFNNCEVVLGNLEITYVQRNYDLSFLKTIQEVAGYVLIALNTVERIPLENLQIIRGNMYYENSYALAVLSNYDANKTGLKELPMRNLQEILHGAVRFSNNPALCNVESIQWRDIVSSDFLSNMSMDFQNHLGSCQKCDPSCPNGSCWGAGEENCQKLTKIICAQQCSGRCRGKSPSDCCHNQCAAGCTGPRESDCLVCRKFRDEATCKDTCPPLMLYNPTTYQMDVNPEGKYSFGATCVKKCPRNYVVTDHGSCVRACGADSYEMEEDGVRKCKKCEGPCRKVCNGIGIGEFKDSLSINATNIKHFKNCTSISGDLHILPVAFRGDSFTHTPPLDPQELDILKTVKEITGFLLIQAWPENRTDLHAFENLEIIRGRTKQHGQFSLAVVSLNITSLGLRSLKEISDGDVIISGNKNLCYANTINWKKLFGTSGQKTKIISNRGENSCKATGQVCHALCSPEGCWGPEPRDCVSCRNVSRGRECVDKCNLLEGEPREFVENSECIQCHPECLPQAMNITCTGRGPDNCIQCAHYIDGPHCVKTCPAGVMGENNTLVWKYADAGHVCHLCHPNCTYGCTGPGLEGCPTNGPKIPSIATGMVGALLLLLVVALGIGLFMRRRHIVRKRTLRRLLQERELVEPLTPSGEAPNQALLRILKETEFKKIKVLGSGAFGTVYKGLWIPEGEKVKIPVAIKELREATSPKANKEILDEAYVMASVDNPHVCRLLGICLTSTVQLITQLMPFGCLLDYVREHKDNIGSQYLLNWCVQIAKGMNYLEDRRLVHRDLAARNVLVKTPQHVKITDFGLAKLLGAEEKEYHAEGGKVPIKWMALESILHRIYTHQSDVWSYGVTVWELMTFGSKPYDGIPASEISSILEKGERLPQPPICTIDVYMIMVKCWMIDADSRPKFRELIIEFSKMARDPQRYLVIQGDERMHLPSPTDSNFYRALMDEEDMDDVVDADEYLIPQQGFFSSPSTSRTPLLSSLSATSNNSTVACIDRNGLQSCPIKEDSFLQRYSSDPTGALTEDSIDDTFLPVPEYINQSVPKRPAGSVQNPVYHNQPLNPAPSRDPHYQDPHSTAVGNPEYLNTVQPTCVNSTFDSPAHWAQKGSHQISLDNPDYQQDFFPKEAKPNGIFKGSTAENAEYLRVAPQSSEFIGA
# [18] = biological target: Follistatin-related protein 3 (Homo sapiens) (UniProt O95633); test: FSTL3 binders on small-molecule microarrays, primary screen, biochemical, small-molecule microarray, 635 nm fluorescence (AID 1105); details: FSTL3 binding, higher = more signal;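 also: score merges emission near 667 nm and signal to noise per printed spot across three slides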
# Chain of Follistatin-related protein 3 (Homo sapiens) (O95633 whole entry, looked up): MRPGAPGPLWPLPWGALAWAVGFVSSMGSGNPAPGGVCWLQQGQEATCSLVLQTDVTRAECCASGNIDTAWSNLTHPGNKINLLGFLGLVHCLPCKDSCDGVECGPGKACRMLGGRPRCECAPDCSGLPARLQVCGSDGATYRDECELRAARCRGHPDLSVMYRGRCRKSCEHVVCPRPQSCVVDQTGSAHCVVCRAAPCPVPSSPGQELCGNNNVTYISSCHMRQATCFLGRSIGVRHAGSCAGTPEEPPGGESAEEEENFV
# [19] = biological target: Dickkopf-related protein 1 (Homo sapiens) (UniProt O94907); test: DKK1 binders on small-molecule microarrays, primary screen, biochemical, small-molecule microarray, 635 nm fluorescence scan (AID 1106); details: DKK1 binding, higher = more signal;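 also: score merges emission near 667 nm with signal to noise over three replicate slides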
# Chain of Dickkopf-related protein 1 (Homo sapiens) (O94907 whole entry, looked up): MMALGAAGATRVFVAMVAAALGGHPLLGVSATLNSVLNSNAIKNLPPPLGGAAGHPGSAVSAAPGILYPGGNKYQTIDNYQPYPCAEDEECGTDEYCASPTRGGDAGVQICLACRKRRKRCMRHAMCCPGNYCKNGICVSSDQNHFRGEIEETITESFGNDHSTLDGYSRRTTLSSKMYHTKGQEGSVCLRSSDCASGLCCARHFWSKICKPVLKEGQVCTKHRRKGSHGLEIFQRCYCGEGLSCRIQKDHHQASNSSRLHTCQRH
# [20] = test system: Inhibin beta A chain (activin A); test: INHBA (activin A) binders on microarrays, primary screen, biochemical, small-molecule microarray, 635 nm fluorescence scan (AID 1107); details: small-molecule microarray binding, higher = more signal;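 also: mouse activin A protein probed at 4.33 µg/mL on printed slides; score merges bound-protein fluorescence near 667 nm with spot signal-to-noise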
Structure (SMILES),composite z-score [1],z-score [2],z-score [3],z-score [4],composite z-score [5],z-score [6],composite z-score [7],composite z-score [8],composite z-score [9],composite z-score [10],composite z-score [11],composite z-score [12],composite z-score [13],z-score [14],composite z-score [15],composite z-score [16],composite z-score [17],composite z-score [18],composite z-score [19],composite z-score [20]
COc1ccc([Si](C)(C)[C@@H]2[C@@H](CC(=O)N3Cc4ccccc4C[C@H]3CO)O[C@]3(C(=O)N(C)c4ccccc43)[C@H]2C)cc1,1.53,-0.912 (inactive),0.256 (inactive),1.86 (inactive),1.83,-0.0789 (inactive),0.279,1.84,1.11,-0.0052,1.22,0.405,-0.174,-1.42 (inactive),1.15,1.3,1.05,1.48,0.874,0.916
CCCCCCc1nc(C2CC2)cc2c1[Si](C(C)C)(C(C)C)OC2,-0.439,0.01 (inactive),-0.183 (inactive),0.0489 (inactive),-0.908,-0.772 (inactive),-0.152,-0.798,-0.861,-0.228,-0.552,-0.226,-0.144,-1.71 (inactive),-0.729,-0.461,-0.375,-0.762,-0.356,0.819
COCCCNC(=O)[C@@]1(Sc2ccc(C)cc2)CC(=O)N(C2CCCCC2)[C@@H]1c1ccc(CO)cc1,1.08,-0.858 (inactive),0.478 (inactive),-0.874 (inactive),2.96,0.195 (inactive),0.0977,-0.804,0.0236,-0.221,0.0677,0.196,0.899,-0.397 (inactive),0.229,-0.823,-0.687,-1.1,-1.65,0.446
[N-]=[N+]=Nc1ccccc1C[C@]1(C(N)=O)N=C(c2ccc(OCCCO)cc2)O[C@H]1c1ccccc1N=[N+]=[N-],1.55,-0.376 (inactive),-1.28 (inactive),-0.686 (inactive),2.89,-0.436 (inactive),0.546,-0.306,0.877,0.701,0.902,0.504,0.676,-1.82 (inactive),0.856,0.966,0.188,-0.0523,-0.442,1.25
COCCOC(=O)N1C(=O)[C@@]2(c3cc(C#CC4=CCCCC4)ccc31)[C@H](c1ccccc1OCCO)N1[C@H](c3ccccc3)[C@H](c3ccccc3)OC(=O)[C@H]1[C@@H]2C(=O)N1CCCCCCC1,1.57,1.31 (inactive),1.59 (inactive),3.07 (inactive),2.9,0.0735 (inactive),-0.573,0.766,1.05,0.0961,1.17,1.18,-0.624,-0.262 (inactive),1.04,1.26,0.173,0.974,0.818,0.451
COC(=O)[C@@]1(Cc2ccc(F)cc2)[C@H]2c3cc(C(=O)N4CCCC4)n(CCc4ccc(O)c(O)c4)c3C[C@H]2CN1C(=O)c1ccccc1,-0.522,1.34 (inactive),1.16 (inactive),1.96 (inactive),3.22,-0.469 (inactive),1.17,-0.97,-1.04,0.978,0.391,1.8,1.04,-2.62 (inactive),-0.206,-1.73,-0.0942,-0.457,-0.359,1.1
C=C(/C(=C/C[C@H](OC(C)=O)c1cccc(OCCO)c1)c1cnc2ccccc2c1)C(C)C,0.684,1.9 (inactive),-0.3 (inactive),1.35 (inactive),1.03,0.172 (inactive),-0.0888,0.608,0.778,0.386,-0.96,-0.104,-0.105,-0.236 (inactive),0.904,0.324,0.705,1.49,0.783,1.98
C=CCNC(=O)[C@H]1[C@@H]2C(=O)O[C@@H](c3ccccc3)[C@@H](c3ccccc3)N2[C@@H](c2ccc(O)cc2)[C@]12C(=O)N(C(=O)OCCOC)c1ccccc12,1.42,0.734 (inactive),-0.66 (inactive),2.39 (inactive),2.84,0.507 (inactive),-0.0095,0.537,1,0.0798,1.27,-0.689,-0.0623,-1.59 (inactive),1.24,0.226,1.11,0.552,0.298,0.204
NC(=O)N1C(=O)C2C(C1=O)C1C=C(CCCO)C2C(c2cccs2)N1Cc1cccc(OC(F)(F)F)c1 (stereo not given),1.2,-0.367 (inactive),-1.7 (inactive),-0.967 (inactive),1.77,0.56 (inactive),-0.123,0.329,0.511,0.0625,1.41,-0.0349,-0.123,0.23 (inactive),0.493,0.177,0.121,0.211,-0.184,0.944
O[C@@H](Cc1ccccc1)[C@@H](/C=C/C1CC1)N(CC#Cc1ccccc1)Cc1cccc(Cl)c1,-0.235,0.949 (inactive),0.322 (inactive),-0.0243 (inactive),-0.0561,1.37 (inactive),0.146,-1.4,-1.08,-0.398,-0.546,0.232,1.34,-1.61 (inactive),-1.72,-1.01,-1.69,-1.54,-1.49,0.285

# Reference: PubChem BioAssay
